# A selection: hits, their analogues and other compounds. The true share with any hit is near 5%.
# LmPK inhibitor – qHTS Assay for Inhibitors of Leishmania Mexicana Pyruvate Kinase (LmPK) | purified LmPK, Kinase-Glo ATP luminescence, 1 h | Potency, µM (doses to about 57.5 µM), for inactives: at the top dose activity change, negative = inhibition, usual class: inhibitors | 290,000 tested, 0.37% active | AID 1721, 2009; further: potency means the concentration at half of the fitted maximal effect
# Target sequence (Q27686 whole entry, looked up): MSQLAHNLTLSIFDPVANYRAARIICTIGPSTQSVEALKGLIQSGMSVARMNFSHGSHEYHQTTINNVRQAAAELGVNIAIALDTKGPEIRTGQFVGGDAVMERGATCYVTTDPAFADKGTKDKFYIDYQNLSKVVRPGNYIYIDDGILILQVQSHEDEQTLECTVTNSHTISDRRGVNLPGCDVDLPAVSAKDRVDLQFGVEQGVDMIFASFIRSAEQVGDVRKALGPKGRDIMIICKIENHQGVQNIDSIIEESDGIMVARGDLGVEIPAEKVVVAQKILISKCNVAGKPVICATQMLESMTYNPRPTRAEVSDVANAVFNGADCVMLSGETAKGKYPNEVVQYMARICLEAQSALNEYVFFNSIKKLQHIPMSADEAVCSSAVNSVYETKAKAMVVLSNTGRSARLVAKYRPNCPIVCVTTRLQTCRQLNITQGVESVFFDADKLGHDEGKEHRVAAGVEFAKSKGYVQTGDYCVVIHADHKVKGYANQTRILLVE
#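 Kinase-Glo luminescence read after 1 h RT reaction of 0.1 nM LmPK with 0.5 mM PEP and 0.1 mM ADP. Activity scaled between uninhibited and enzyme-free controls.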
# HCMV inh – qHTS Assay for inhibitors of the human cytomegalovirus (HCMV). HFF cells, HCMV-luciferase reporter, 72 h; hits give low values. activity change, negative = inhibition, % at 57.5 µM. 410,000 tested, 4.5% active. AID 1259415, 2018; in the data active means activity change below about -60%; inconclusive means no clear call, values can overlap the other calls; inactive means above about -39%
#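 Luciferase read-out from HCMV-luciferase-infected HFFs (MOI 1 PFU/cell) 72 h post infection at 37C; compounds added after 16 h cell attachment; activity normalized between buffer-only basal and Salinomycin (10uM) inhibitor controls.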
# VACV mCherry inh – qHTS for Stage-Specific Inhibitors of Vaccinia Orthopoxvirus: mCherry Reporter Primary qHTS. Vaccinia virus mCherry reporter infection, fluorescence. Potency, µM (top dose mostly 36.5 µM), without a hit: top-dose activity change, negative = inhibition, hits mostly inhibitors. 310,000 tested, 0.63% active. AID 720579, 2013; calls by dose curve; tested in A549 cells; further: potency means the concentration at half of the fitted maximal effect; nearly all actives have a fitted effect of over 35% in size
# Vaccinia Venus – qHTS for Stage-Specific Inhibitors of Vaccinia Orthopoxvirus: Venus Reporter Primary qHTS | Potency, µM (doses to about 36.5 µM), for the others: at the highest dose activity change, negative = inhibition, actives largely listed as inhibitors | Vaccinia virus Venus reporter expression, fluorescence | 330,000 tested, 0.46% active | AID 720580, 2013; calls by dose curve; tested in A549 cells; further: potency means the concentration at half of the fitted maximal effect; nearly all actives have a fitted effect of over 30% in size
# Tb PYK inh – qHTS of Trypanosoma Brucei Inhibitors; pyruvate kinase (Trypanosoma brucei), Q57TT1; TbPYK enzyme, Kinase-Glo Plus ATP luminescence, 45 min; Potency, µM (doses to about 76.8 µM), for inactives: top-dose activity, negative = inhibition, hits mostly inhibitors; 410,000 tested, 0.12% active; AID 624173, 2012; further: potency means the concentration at half of the fitted maximal effect; nearly all actives have a fitted effect of over 50% in size
#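 In this concentration-response screen, enzyme-free wells defined baseline while DMSO plates tracked drift. Each reaction combined TbPYK, substrate, compound and 130 uM ADP for 45 min at room temperature. Kinase-Glo Plus luminescence gave the signal.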
# * = called active by the depositor; i = inactive; ? = inconclusive; . = no result given; [ ] = remark or other dose. Unless noted, the call rests on the fitted dose curve; in most records, active means well fitted curve in the direction sought with a large enough effect; inconclusive means small, poorly fitted or top-dose-only effect, or another doubt; inactive means no such curve, though single readings can be large; an effect the other way counts as inactive or inconclusive. On the % scale 0 is the no-effect control and ±100 the full control effect.
SMILES,LmPK inhibitor,HCMV inh,VACV mCherry inh,Vaccinia Venus,Tb PYK inh
O=C(N1CCN(c2ccccn2)CC1)N1c2ccccc2Sc2ccccc21,-4.7%,-66.5*,.,.,0.8%
COc1ccc(S(=O)(=O)Nc2ccc(S(=O)(=O)Nc3ccc(F)cc3)cc2)cc1C,1.8%,-10.4,-12.7%,?,1.1%
COc1ccc(-n2c(-c3ccc(Br)cc3)c[n+]3c2CCc2ccccc2-3)cc1,2.7%,-100.5*,.,.,-3.8%
O=C(NC1c2ccccc2-c2ccccc21)N1CCOCC1,0.4%,-22.3,11.2µM*,10µM*,-2.5%
NC(=O)c1ccc(OCC2CCCO2)cc1 (stereo not given),-2.6%,-7.1,i,-9.1%,-0.3%
Cc1cc2cc(CNC(=S)Nc3ccc(OC(F)F)cc3)ccc2[nH]1,7.3%,8.3,6.5%,1.1%,-4.2%
COc1ccc(Nc2cc(C)nc(-n3nc(C)cc3C)n2)cc1Cl,.,-98.2*,?,-27.6%[7.34 µM],5.6%
COc1cc(CN2CCC(C(=O)N3CCN(c4ccccc4F)CC3)CC2)ccc1O,-3.5%,-21.1,.,.,17.2%
Brc1ccc2ncnc(Nc3ccc(N4CCOCC4)cc3)c2c1,-3.7%,-82.2*,?,?,-7.5%
Cc1sc(N=Nc2ccc(N(C)C)cc2)[n+]([O-])c1C,.,34.5,-5.3%,-8.2%,-16.3%
c1ccc(CSc2nnc(-c3cccnc3)o2)cc1,10.7%,-40.0,.,-19.2%,-0.2%
O=C(CSc1ccc(-c2cccnc2)nn1)N1CCCc2ccccc21,1.2%,?,.,.,.
Cc1ccsc1/C=N/N1CCN(c2ccccn2)CC1,-12.0%,-71.3*,-19.8%,8.4%,-11.1%
Cc1ccc(-n2nc(CC#N)c(C#N)c2N)cc1,-5.3%,-5.6,-14.2%,-7.9%,-9.9%
O=C(OCn1ncc(Cl)c(Cl)c1=O)c1ccccc1Cl,-5.4%,-103.2*,.,.,-0.8%
C=CCn1cc(C(=O)N2CCc3ccccc3C2)c(=O)c2cc(S(=O)(=O)N(CC)CC)ccc21,3.2%,-67.4*,i,-13.9%,13.1%
CCc1nn(CC(=O)NCCCN(CC)c2cccc(C)c2)c(=O)c2cc3occc3n12,-0.7%,.,.,.,.
CC(NC(=O)COC(=O)CNC(=O)C1CCCCC1)c1ccccc1 (stereo not given),.,0.0,.,.,1.5%
C[C@@H]1O[C@@H](O[C@@H]2C=C3CCC4C(CC[C@]5(C)[C@@H](c6ccc(=O)oc6)CC[C@]45O)[C@@]3(C)CC2)[C@H](O)[C@H](O)[C@H]1O (stereo not given in full),.,-98.8*,?,0.631µM*,-3.8%
O=[N+]([O-])c1cc(C(F)(F)F)ccc1N1CCN(S(=O)(=O)c2ccc3ccccc3c2)CC1,8.7%,-69.0*,.,?,-5.6%
O=C(N/N=C/c1ccc([N+](=O)[O-])s1)c1cccc(Br)c1,0.3%,-69.1*,?,?,2.5%
Nc1ccn(C2CO[C@H](CO)O2)c(=O)n1 (stereo not given in full),.,.,.,.,2.8%
CCC1C(=NO)C(CC)C(c2ccccc2)NC1c1ccccc1 (stereo not given),-0.7%,-100.7*,-6.2%,-4.2%,4.3%
Cc1nc2c(-c3ccc(F)cc3)cnn2c(N)c1-c1ccc(F)cc1,6.6%,-76.3*,-1.8%,?,8.4%
CC(=O)c1ccc(-c2cc(F)cc3c2OC(CNC(=O)c2ccc[n+]([O-])c2)C3)s1 (stereo not given),.,.,-4.2%,0.0%,.
SMILES,LmPK inhibitor,HCMV inh,VACV mCherry inh,Vaccinia Venus,Tb PYK inh
CCOC(=O)c1cc([N+](=O)[O-])c([N+](=O)[O-])cc1NC(C)=O,5.3%,-100.2*,-10.3%,-4.0%,12.9%
O=C(O)c1cccc(NS(=O)(=O)c2ccc(Oc3ccc(S(=O)(=O)Nc4cccc(C(=O)O)c4)cc3)cc2)c1,.,52.5,i,-12.3%,7.8%
O=C(OCc1cc(=O)n2cc(Br)ccc2n1)C1COc2ccccc2O1 (stereo not given),-0.4%,-65.5*,.,.,0.4%
NC(=O)C1CN(C(=O)c2cccc(S(=O)(=O)N3CCc4ccccc43)c2)c2ccccc2O1 (stereo not given),.,-105.1*,.,.,4.2%
O=C(O)Cc1csc(-c2ccc(Cl)cc2)n1,.,2.3,.,.,0.0%
O=C(O)c1cc(S(=O)(=O)NC23CC4CC(CC(C4)C2)C3)ccc1Cl,-1.6%,66.6,.,.,-16.9%

# Compound activity deposited in PubChem by National Center for Advancing Translational Sciences (NCATS).
